From PubChem
POLB inh – qHTS Assay for Inhibitors of DNA Polymerase Beta | 340,000 tested, 1.3% active | Potency, µM (top dose mostly 114 µM), without a hit: at the top dose activity change, negative = inhibition, usual class: inhibitors | Pol beta primer extension/strand displacement, fluorescence kinetic | P06746; also: potency is read from the fitted curve at half-maximal effect; % is scaled to controls: 0 for no effect and ±100 for the full control effect
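Preincubation: enzyme (10 nM) with compound, 15 min, RT. Reaction: substrate added to 50 nM final. Reads: 0 and 10 min. Analysis: normalized, Hill fit.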
PI4K2A inh – qHTS for small molecular inhibitors of PI4K2A. Phosphatidylinositol 4-kinase type 2-alpha (Homo sapiens), Q9BTU6. purified PI4K2A, ADP-Glo luminescence, 1 h; stronger effect = lower value. activity change, negative = inhibition, % at 76.9 µM. 420,000 tested, 0.13% active; in the data active = activity change below about -50%; inconclusive = mostly about -30% to -49%;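 also: -100% = wells without enzyme as full effect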
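PI4K2A activity was measured by ADP-Glo luminescence: enzyme (4 ug/mL stock) and phosphatidylinositol (1.2 mM stock) in Tris pH 7.5/MgCl2/EGTA/Triton X-100 buffer were reacted with ATP (300 microM stock) for one hour at ambient temperature.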
PI5P4Ka inh – qHTS for Inhibitors of phosphatidylinositol 5-phosphate 4-kinase (PI5P4K); 330,000 tested, 1.2% active; max response, %; Phosphatidylinositol 5-phosphate 4-kinase type-2 alpha (Homo sapiens), P48426; PI5P4Kalpha enzyme, ADP-Glo luminescence, 60 min; stronger effect = lower value; active = max response of -50% or lower; inconclusive = between -30% and -50%; inactive = -30% or higher; also: value at the top dose of about 77 µM; % is scaled to controls: 0 for no effect and ±100 for the full control effect
Target sequence (P48426 whole entry, looked up): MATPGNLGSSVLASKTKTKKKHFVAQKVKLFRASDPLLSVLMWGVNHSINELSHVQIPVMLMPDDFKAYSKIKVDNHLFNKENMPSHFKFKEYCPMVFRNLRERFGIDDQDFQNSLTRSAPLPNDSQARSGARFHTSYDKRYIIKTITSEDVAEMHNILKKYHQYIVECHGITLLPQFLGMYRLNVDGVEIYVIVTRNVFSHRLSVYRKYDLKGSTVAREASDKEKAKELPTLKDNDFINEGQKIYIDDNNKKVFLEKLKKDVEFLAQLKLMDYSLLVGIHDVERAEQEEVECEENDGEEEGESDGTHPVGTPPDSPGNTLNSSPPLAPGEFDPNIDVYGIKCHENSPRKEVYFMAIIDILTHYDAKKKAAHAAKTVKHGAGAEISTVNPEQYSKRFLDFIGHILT
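qHTS, 1536-well: enzyme/substrate mix, compound by pin tool, 5 microM ATP final; RT 60 min; ADP-Glo reagents 1 (45 min) then 2 (30 min); luminescence.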
Pol kappa inh – qHTS for Inhibitors of Polymerase Kappa; DNA polymerase kappa (Homo sapiens), Q9UBT6; purified Pol kappa, fluorescent DNA synthesis assay, 10 min; Potency, µM (top dose mostly 107 µM), inactives show top-dose activity, negative = inhibition, actives largely listed as inhibitors; 400,000 tested, 0.53% active; also: potency is read from the fitted curve at half-maximal effect; % is scaled to controls: 0 for no effect and ±100 for the full control effect
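Kinetic fluorescence screen: compound preincubated 15 min RT with 10 nM enzyme; 50 nM substrate (final) initiates; reads at 0/10 min.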
POLH inh – qHTS for Inhibitors of Polymerase Eta | DNA polymerase eta (Homo sapiens), Q9Y253 | recombinant Pol eta, fluorescent DNA replication assay | Potency, µM (doses to about 114 µM), for the others: top-dose activity change, negative = inhibition, most hits filed as inhibitors | 390,000 tested, 1.2% active | AID 588591, 2011; also: potency is read from the fitted curve at half-maximal effect; % is scaled to controls: 0 for no effect and ±100 for the full control effect
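Pol eta (10 nM) was preincubated with compounds for 15 min at room temperature, after which fluorescent replication substrate (50 nM final) was added to start the reaction. Fluorescence was read kinetically at 0 and 10 min.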
Pol iota inh – qHTS for Inhibitors of Polymerase Iota | 390,000 tested, 1% active | Potency, µM (doses to about 115 µM), without a hit: top-dose activity, negative = inhibition, usual class: inhibitors | Pol iota fluorescent replication assay, 10 min | AID 588590, 2011; also: potency is read from the fitted curve at half-maximal effect
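Pol iota at 10 nM preincubated 15 min with compounds at room temperature; reaction started with fluorescent substrate, 50 nM final. Fluorescence read kinetically at 0 and 10 min; buffer-only wells as negative control.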
Active calls of the source: *; ! = a repeat was not active; [ ] = another dose, or the depositor's remark. Compounds with a hit are over-represented: about 2.8% of the library has one in this group of screens. Unless noted, calls follow the shape of the dose curve; as a rule, active = well fitted inhibition curve with a large enough effect; inconclusive = small, poorly fitted or top-dose-only effect, or another doubt; inactive = no such curve, though single readings can be large or run the other way.

Screening CC(C)(C)c1cc(C=C(C#N)C#N)cc(C(C)(C)C)c1O returned POLB inh 10%[57.1 µM], PI4K2A inh 11, PI5P4Ka inh 1, Pol kappa inh 2%[60.1 µM], POLH inh -15% and Pol iota inh 1%.
Screening C[C@@H](N)[C@@H](O)c1ccc(O)c(O)c1 returned Pol kappa inh 1µM*.
Screening CCOC(=O)c1c(/N=C/C2C(=O)NC(=S)NC2=O)sc(C)c1C returned POLB inh 17%.
Screening O=C(N/N=C/c1c(O)n(C2CCCCC2)c(=S)[nH]c1=O)c1ccccc1 returned POLB inh 20%, PI4K2A inh -6, PI5P4Ka inh -12, Pol kappa inh 10%, POLH inh -10% and Pol iota inh 25%.
O=c1[nH]c(=O)n(CCC2=CCCCC2)c(O)c1/C=N/Nc1cccc2ccccc12 was read as POLB inh inconclusive, PI4K2A inh -16, PI5P4Ka inh -65*, Pol kappa inh -14%, POLH inh inconclusive and Pol iota inh 0%.
For CCCCN1C(=O)/C(=C\c2ccco2)C(=O)N(CCc2ccccc2)C1=O the results were POLB inh 8.9µM*, PI4K2A inh -21, PI5P4Ka inh -82*, Pol kappa inh 25µM*, POLH inh 40µM* and Pol iota inh inconclusive.
Cc1ccc(Cl)cc1Nc1nn2c(=O)c3ccc(C(=O)NCc4cccs4)cc3nc2s1 was read as POLB inh 8.9µM*, PI4K2A inh 6, Pol kappa inh -6%[60.1 µM], POLH inh inconclusive and Pol iota inh inconclusive.
`C[C@]12CC[C@H]3[C@@H](CCC4=CC(=O)CC[C@@]43C)[C@@H]1CC[C@@H]2C(=O)O` gave PI4K2A inh -6.
For O=C(NC1(C(F)(F)F)Oc2ccccc2O1)N1CCC2(CC1)OCCO2 the results were POLB inh -2%, PI4K2A inh 1, Pol kappa inh -44%, POLH inh -17% and Pol iota inh inconclusive.
For CN1C2CCC(C)(C)C1CC(OC(=O)C(O)(c1cccs1)c1cccs1)C2 (stereo unspecified) the results were PI4K2A inh 1.
CCOc1ccc(C(=O)Nc2cccc(C(=O)OCc3cc(=O)n4nc(C5CC5)sc4n3)c2)cc1 was read as POLB inh -15%, PI4K2A inh 0, Pol kappa inh -15%[60.1 µM], POLH inh inconclusive and Pol iota inh 9%.
N#CC(=Cc1ccc(O)c(O)c1)C(N)=S was read as POLB inh 2.8µM*, POLH inh 3.2µM* and Pol iota inh 6.3µM*.
COP(=S)(OC)Oc1ccc(Sc2ccc(OP(=S)(OC)OC)cc2)cc1 was read as PI4K2A inh -1, PI5P4Ka inh -64*, Pol kappa inh -7%, POLH inh -12% and Pol iota inh -15%.
`O=c1[nH]sc2cc(F)ccc12` gave POLB inh inconclusive, PI4K2A inh -3, PI5P4Ka inh -82*, Pol kappa inh 6%, POLH inh -4% and Pol iota inh 93%.
For O=c1c2ccccc2nc(/C=C/c2ccc(O)c(O)c2)n1-c1ccccc1 the results were POLB inh inconclusive, PI4K2A inh -3, PI5P4Ka inh -26, Pol kappa inh -19%, POLH inh 18µM* and Pol iota inh inconclusive.
For NC(=S)/N=C/c1c(O)[nH]c(=O)[nH]c1=O the results were POLB inh -14%, PI4K2A inh -14, PI5P4Ka inh -60*, Pol kappa inh inconclusive, POLH inh 12% and Pol iota inh 89%.
For CC1Sc2c(C(=O)O)c(=O)c3cc(F)c(N4CCNCC4)cc3n21 (stereo unspecified) the results were PI4K2A inh -5.
Cc1cc(/C=C2/C(=O)NC(=O)N(Cc3ccco3)C2=O)c(C)n1-c1ccccc1O was read as POLB inh 28µM*, PI4K2A inh -3, PI5P4Ka inh inconclusive, Pol kappa inh -33%, POLH inh 50µM* and Pol iota inh 45µM*.
`COc1cc(/C=C/c2nc3ccccc3c(=O)n2-c2cccc(O)c2)ccc1O` gave POLB inh inconclusive, PI4K2A inh -1, PI5P4Ka inh -19, Pol kappa inh inconclusive, POLH inh inconclusive and Pol iota inh 18µM*.
`O=C(N/N=C/C1C(=O)NC(=S)N(c2ccccc2)C1=O)c1cc(Br)c(O)c(Br)c1` (stereo unspecified) gave POLB inh inconclusive, PI4K2A inh -3, PI5P4Ka inh -96*, Pol kappa inh inconclusive, POLH inh inconclusive and Pol iota inh inconclusive.
COc1ccc2cc1Oc1ccc(cc1)C[C@H]1c3cc(c(OC)cc3CCN1C)Oc1c(OC)c(OC)cc3c1[C@H](C2)N(C)CC3 was read as POLB inh -1%, PI4K2A inh 2, PI5P4Ka inh -18, Pol kappa inh -43%, POLH inh -12% and Pol iota inh -58%.
Screening ClC1=C(Cl)C(Cl)(C2(Cl)C(Cl)=C(Cl)C(Cl)=C2Cl)C(Cl)=C1Cl returned Pol kappa inh 6.7µM*.
For C#CCN(C)[C@H](C)Cc1ccccc1 the results were POLB inh -29%, PI4K2A inh 0, PI5P4Ka inh 6, Pol kappa inh -7%, POLH inh -11% and Pol iota inh 79µM*.
`O=C(C/C=N\OCc1ccc([N+](=O)[O-])cc1)Nc1ccc(F)cc1F` gave POLB inh 20%, PI4K2A inh -1, PI5P4Ka inh 0, Pol kappa inh -7%, POLH inh -24% and Pol iota inh 101%.
For CN1CC[C@]23c4c5ccc(O)c4O[C@H]2[C@@H](O)CC[C@H]3[C@H]1C5 the results were PI4K2A inh inactive.
Screening CCOc1ccc(N2C(=O)NC(=O)/C(=C/c3cnc(SC)nc3)C2=O)cc1 returned POLB inh 29%, PI4K2A inh -14, PI5P4Ka inh -30, Pol kappa inh -12%, POLH inh 5% and Pol iota inh 60%.
Screening O=C1NC(=O)N(c2cccc(Br)c2)C(=O)/C1=C/c1ccsc1 returned POLB inh -23%, PI4K2A inh -6, PI5P4Ka inh -64*, Pol kappa inh -26%, POLH inh -8% and Pol iota inh inconclusive.
For Oc1cccc(Nc2ncnc3sc4c(c23)CCCC4)c1 the results were POLB inh -26%, PI4K2A inh -2, Pol kappa inh -8%[60.1 µM], POLH inh inconclusive and Pol iota inh -27%.
CC(C)C1C(=O)N2CCC[C@H]2[C@]2(O)O[C@](NC(=O)[C@@H]3C=C4c5cccc6[nH]cc(c56)C[C@H]4N(C)C3)(C(C)C)C(=O)N12 (stereo partly specified) was read as Pol kappa inh -9%[19.4 µM].
`CC[C@@]1(O)CC(O)c2c(cc3c(c2O)C(=O)c2c(O)ccc(O)c2C3=O)C1C(=O)OC` (stereo partly specified) gave Pol kappa inh 25µM*.
`C=CCn1c(O)c(/C(C)=N/NC(=S)Nc2ccccc2)c(=O)[nH]c1=O` gave POLB inh 6%, PI4K2A inh -6, PI5P4Ka inh -64*, Pol kappa inh -19%, POLH inh -2% and Pol iota inh inconclusive.
